{"source": "PubChem BioAssay AID1259415", "about": "(National Center for Advancing Translational Sciences (NCATS), 2018)", "note": "The whole screen tested about 410,000 compounds, of which about 18,000 (4.4%) were called active. Inconclusive results (about 7%) are left out. For the sample, actives were picked, then their nearest neighbours and some compounds at random. A number with no mark means an inactive call. Rule as the data show it: active = activity change below about -60%; inconclusive = no clear call, values can overlap the other calls; inactive = above about -39%. % is scaled to controls: 0 for no effect and ±100 for the full control effect.", "data": [{"assay": "qHTS Assay for inhibitors of the human cytomegalovirus (HCMV)", "conditions": "HFF cells, HCMV-luciferase reporter, 72 h; at 57.5 µM; stronger effect = lower value", "how_it_was_run": "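Steps: HFFs plated, 16 h 37C; compounds added; HCMV-luciferase added to MOI 1 PFU/cell; 72 h 37C; OneGlo reagent, 5 min room temperature; luminescence read, normalized to controls.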", "values": [{"smiles": "C/C(=N\\NC(=O)C1(C)CC1(Br)Br)c1ccc(C)cc1C", "note": "(stereo not given)", "activity change, negative = inhibition": "2.84%"}, {"smiles": "CCCCCCCC(=O)NC(Nc1ccccc1OC)C(Cl)(Cl)Cl", "note": "(stereo not given)", "activity change, negative = inhibition": "-23.2%"}, {"smiles": "O=C(c1cccc(-n2cccc2)c1)N1CCN(S(=O)(=O)c2ccc(F)cc2)CC1", "activity change, negative = inhibition": "-6.27%"}, {"smiles": "CCN1CCN(c2nc(Nc3cc(OC)ccc3OC)nc(Nc3cc(OC)ccc3OC)n2)CC1", "activity change, negative = inhibition": "-64.4% (active)"}, {"smiles": "CCOC(=O)c1c(SCC(=O)Nc2cccc(C)c2C)nc(=O)[nH]c1C", "activity change, negative = inhibition": "-0.768%"}, {"smiles": "CC(=O)Nc1c(-c2ccc(C)cc2)nc2ccc(Cl)cn12", "activity change, negative = inhibition": "7.31%"}, {"smiles": "O=C(NN1C(=O)C2CCCCC2C1=O)c1ccco1", "note": "(stereo not given)", "activity change, negative = inhibition": "3.07%"}, {"smiles": "COC(=O)c1nn(-c2cccc(Cl)c2)ccc1=O", "activity change, negative = inhibition": "-24.4%"}, {"smiles": "CCOC(=O)C1=C(c2ccccc2)Nc2ncnn2C1c1ccc(Cl)cc1", "note": "(stereo not given)", "activity change, negative = inhibition": "-113% (active)"}, {"smiles": "CCC1=Nc2cc(C(=O)NCC(C)c3ccccc3)ccc2Sc2ccc(C)cc21", "note": "(stereo not given)", "activity change, negative = inhibition": "-7.44%"}, {"smiles": "CC(=O)c1ccc(S(=O)(=O)N2CCN(C(=O)/C=C/c3ccc4ccccc4n3)CC2)cc1", "activity change, negative = inhibition": "-94.7% (active)"}, {"smiles": "O=C(OCc1nnc(-c2ccccc2)o1)c1cc(=O)[nH]c2ccccc12", "activity change, negative = inhibition": "-98.7% (active)"}, {"smiles": "O=C(NCc1ccc2c(c1)CCN2C(=O)c1ccccc1)c1ccccc1", "activity change, negative = inhibition": "13.7%"}, {"smiles": "COc1cccc(/C=N/Nc2ncc(C(F)(F)F)cc2Cl)c1O", "activity change, negative = inhibition": "-102% (active)"}, {"smiles": "Cn1cc(S(=O)(=O)N2CCCCCC2)cc1C(=O)N1CCN(c2ccc(F)cc2)CC1", "activity change, negative = inhibition": "-13.3%"}, {"smiles": "CCc1cccc(NC(=O)c2cc(-c3ccccc3)n[nH]2)c1", "activity change, negative = inhibition": "46.1%"}, {"smiles": "Cc1cccc(OCCSc2nc3ccccc3n2CC(=O)N2CCCCC2)c1C", "activity change, negative = inhibition": "0.117%"}, {"smiles": "CCc1nnc(NC(=O)CSc2nnc(COc3ccc(C#N)cc3)n2-c2ccccc2)s1", "activity change, negative = inhibition": "42.5%"}, {"smiles": "O=C(NC(=O)N1CCSCC1)c1c(Cl)cccc1Cl", "activity change, negative = inhibition": "7.68%"}, {"smiles": "CCOC(=O)Cn1c(CN(Cc2ccccc2)Cc2ccccc2)nc2c1c(=O)[nH]c(=O)n2C", "activity change, negative = inhibition": "31.2%"}, {"smiles": "Fc1ccc(CSc2nnc(-c3cc4c(s3)-c3ccccc3CC4)o2)cc1", "activity change, negative = inhibition": "20.4%"}, {"smiles": "O=C(OCC(O)C(O)COC(=O)c1ccccc1)c1ccccc1", "note": "(stereo not given)", "activity change, negative = inhibition": "4.04%"}, {"smiles": "O=c1nc(N/N=C/c2ccco2)cn[nH]1", "activity change, negative = inhibition": "-3.52%"}, {"smiles": "Cc1ccc(C(=O)Nc2ccc(OCc3cc(=O)n4c(C)csc4n3)cc2)cc1", "activity change, negative = inhibition": "13.5%"}, {"smiles": "COc1ccc(-n2c(=O)c3ccccc3n(Cc3ccccc3Cl)c2=O)cc1", "activity change, negative = inhibition": "7.59%"}, {"smiles": "Cc1cccc(NC(=O)N2CCN(C)c3ncccc32)c1C", "activity change, negative = inhibition": "12%"}, {"smiles": "Cc1cc(C)c2oc(-c3cccc(NC(=O)c4cccc(F)c4)c3C)nc2c1", "activity change, negative = inhibition": "-0.821%"}, {"smiles": "COCCn1c(CCC(=O)Nc2cc(C)ccc2C)nc2cccnc21", "activity change, negative = inhibition": "5.25%"}, {"smiles": "CCOC(=O)c1c(C)oc2ccc(N(C(=O)c3ccncc3)S(=O)(=O)c3ccc(CC)cc3)cc12", "activity change, negative = inhibition": "-6.14%"}, {"smiles": "O=C(Nc1cc(C(F)(F)F)ccc1Cl)c1nc2ccccc2nc1N1CCCCC1", "activity change, negative = inhibition": "10.2%"}, {"smiles": "Cc1ccc(OCCOCCOc2ccc(Br)cc2/C=N\\NC(=O)c2ccncc2)cc1", "activity change, negative = inhibition": "-1.54%"}, {"smiles": "CCCC(O)(CCC)C(=O)NN(C(=O)CCl)c1cccc(C)c1", "activity change, negative = inhibition": "-101% (active)"}, {"smiles": "CCOc1ccc2[nH]c3nc(SCC(=O)NC4CCCC4)nnc3c2c1", "activity change, negative = inhibition": "-31.8%"}, {"smiles": "COc1ccc(CNC(=O)CSCc2nc(-c3ccccc3F)oc2C)cc1", "activity change, negative = inhibition": "-16%"}, {"smiles": "COC(=O)c1ccc(COC(=O)CNC(=O)c2cccc(OC)c2)o1", "activity change, negative = inhibition": "-25.9%"}, {"smiles": "Cc1ccc(CNC(=O)CCC(=O)N2Cc3ccccc3Oc3ncccc32)cc1", "activity change, negative = inhibition": "-2.66%"}, {"smiles": "CCC/C(=N\\O)c1c[nH]c2ccccc12", "activity change, negative = inhibition": "26.6%"}, {"smiles": "Cc1nnc(SCC(=O)N2c3ccccc3C(C)(c3ccc(Cl)cc3)CC2(C)C)s1", "note": "(stereo not given)", "activity change, negative = inhibition": "-74.1% (active)"}, {"smiles": "Cc1cc(NC(=O)CSc2ncc(C(=O)Nc3ccc(Cl)cc3)c(=O)n2C)no1", "activity change, negative = inhibition": "7.76%"}, {"smiles": "CCOc1ccccc1NC(=O)c1ccc2c(c1)CCN2S(=O)(=O)c1ccc(C)cc1", "activity change, negative = inhibition": "18.6%"}, {"smiles": "COc1ccc(-c2nnc(SCC(=O)Nc3ccccc3C)o2)cc1OC", "activity change, negative = inhibition": "45.3%"}, {"smiles": "CCN1CCN(c2cc3nc(C)n(Cc4ccccc4)c(=O)c3cc2NC(=O)c2ccccc2F)CC1", "activity change, negative = inhibition": "-85.2% (active)"}, {"smiles": "COc1cccc(C(=O)NC(=O)Nc2ccc(-c3cc(C(F)(F)F)nn3-c3ccccc3)cc2)c1", "activity change, negative = inhibition": "-6.79%"}, {"smiles": "CC(=O)Nc1ccc(NC(=O)CC2CCCC2)cc1", "activity change, negative = inhibition": "-33.3%"}, {"smiles": "CN(CCc1cnn(C)c1)Cc1cn(C)nc1-c1ccccc1F", "activity change, negative = inhibition": "5.69%"}, {"smiles": "Cc1cccc(N2CCN(S(=O)(=O)c3ccc4[nH]c5c(c4c3)CCCCC5)CC2)c1C", "activity change, negative = inhibition": "16.6%"}, {"smiles": "Cc1nc2c(-c3ccc(F)cc3)c(C)nn2c(C)c1CCC(=O)NCc1ccco1", "activity change, negative = inhibition": "-13.3%"}, {"smiles": "CCN(CC(=O)Nc1c(F)cccc1F)C(=O)CN1c2cccc3cccc(c23)S1(=O)=O", "activity change, negative = inhibition": "-81.2% (active)"}, {"smiles": "CCOC(=O)c1cccc(NS(=O)(=O)c2cc(-c3cnc(C)o3)ccc2OC)c1", "activity change, negative = inhibition": "-8.81%"}, {"smiles": "COc1ccc(OC)c(Cc2cnc3nc(N)nc(N)c3c2C)c1", "activity change, negative = inhibition": "-98.1% (active)"}, {"smiles": "COc1ccc(S(=O)(=O)NCC(c2ccc(N(C)C)cc2)N2CCc3ccccc32)cc1OC", "note": "(stereo not given)", "activity change, negative = inhibition": "34.1%"}, {"smiles": "Cc1ccc(Cl)cc1NC(=O)/C(C#N)=C\\c1cn(Cc2ccc(F)cc2)c2ccccc12", "activity change, negative = inhibition": "-6.14%"}, {"smiles": "O=C(Nc1ccc(O)c(-c2nc3ccccc3o2)c1)c1ccc(-c2cccc(Cl)c2)o1", "activity change, negative = inhibition": "11.5%"}, {"smiles": "Cc1ccc(OCC(=O)Nc2ccc(NC(=O)c3cccs3)cc2)c(C)c1", "activity change, negative = inhibition": "-90.8% (active)"}, {"smiles": "CCN(CC(=O)Nc1cccc(S(N)(=O)=O)c1)Cc1nc2ccccc2c(=O)[nH]1", "activity change, negative = inhibition": "-27.6%"}, {"smiles": "CNc1ccc(-c2nc(-c3ccco3)no2)cc1[N+](=O)[O-]", "activity change, negative = inhibition": "102%"}, {"smiles": "CCC(=O)c1ccc(OCC(=O)N2CCN(CC(=O)Nc3ccc(C)cc3)CC2)cc1", "activity change, negative = inhibition": "6.75%"}, {"smiles": "CSc1ccccc1NC(=O)CN(C)CC(=O)Nc1cccc(Br)c1", "activity change, negative = inhibition": "-99.6% (active)"}, {"smiles": "CC(=O)Nc1ccc(NC(=O)c2cc3sccc3n2Cc2ccc(F)cc2)cc1", "activity change, negative = inhibition": "-10%"}, {"smiles": "Cc1cc(Cl)ccc1OCC(=O)N(Cc1ccc(N(C)C)cc1)C1CCS(=O)(=O)C1", "note": "(stereo not given)", "activity change, negative = inhibition": "15.4%"}]}]}
